Among the data in PubChem BioAssay (EPA / NIEHS) are AC50 and outcome values, retold here.

Where “and” joins values, the source holds several entries; their conditions need not be identical. Equal values may be shown once. Some structures have more than one record in an assay (separate samples or runs), and their calls can disagree. Calls of active or inactive are those of the source. The calls were made as follows: active = hit-call score of the fitted dose curve at least 0.9, where 1 is the maximum; inactive = score below 0.9.

Read-out in the experiment: Macrophage colony-stimulating factor (MCSF), CSF1 (gene 1435)
In words: BSK_LPS_MCSF: BioMAP Diversity Plus: LPS Assay for Macrophage colony-stimulating factor (MCSF) Biomarker Activity (AID 2283083). The note with it: primary human HUVEC with PBMC; actives raise or lower the signal. As to the method:
BSK_LPS is a cell-based, multiplexed-readout assay that uses umbilical vein endothelium and peripheral blood mononuclear cells, a human vascular primary cell co-culture, with measurements taken at 24 hours after chemical dosing in a 96-well plate.BSK_LPS_MCSF is an assay component measured in the BSK_LPS assay. It measures M-CSF antibody related to regulation of gene expression using ELISA technology.Data from the assay component BSK_LPS_MCSF was analyzed into 1 assay endpoint. This assay endpoint, BSK_LPS_MCSF, was analyzed with bidirectional fitting relative to DMSO as the negative control and baseline of activity. Using a type of binding reporter, gain or loss-of-signal activity can be used to understand changes in the signaling as they relate to the gene CSF1. Furthermore, this assay endpoint can be referred to as a primary readout, because this assay has produced multiple assay endpoints where this one serves a signaling function. To generalize the intended target to other relatable targets, this assay endpoint is annotated to the cytokine intended target family, where the subfamily is colony stimulating factor.
The levels of cell surface (or secreted, indicated by the prefix "s") biomarker endpoints were measured by ELISA. Overt cytotoxicity to cells in confluent adherent cultures (all systems other than the BT system) was assessed by measuring total protein levels using sulforhodamine B (SRB) staining in parallel cultures at the time of biomarker measurements, indicated as SRB endpoints. For proliferation assays for adherent cell types, individual cell types are cultured at sub-confluence and relative cell numbers quantified by SRB staining at time points optimized for each system (48 h: 3C and CASM3C systems; 72 h: BT and HDF3CGF systems; 96 h: SAg system). SRB was performed by staining cells with 0.1% SRB after fixation with 10% TCA and reading wells at 560 nm.Viability and proliferation of PBMC (T cells) was quantified by Alamar Blue reduction for the SAg and BT systems. For PBMC viability (referred to as PBMC Cytotoxicity within the assay endpoint names), cells were plated (75,000/well in a 96-well plate) and then chemical samples added for 1 h before addition of activators, SEB and TSST-1 (20 ng/mL final concentration each). Cells were incubated for 90 h. Then, Alamar Blue (20 uL/well) (Invitrogen, Cat DAL1100) was added for 6 h, and the plates were read with a fluorescence microplate reader at 546/580 nm (excitation/emission). For PBMC proliferation, cells were plated and activated as above but incubated for only 16 h prior to addition of Alamar Blue. Plates were read after 6 h.
Turning to `OCCC(F)(F)C(F)(F)C(F)(F)C(F)(F)C(F)(F)C(F)(F)C(F)(F)C(F)(F)F`, the half-maximal activity concentration (AC50) (in general, the concentration at which the activity in the assay is half-maximal) was 43.2 µM (active) and 5.95 µM (active); the result was inactive.
As for `ClC1=C(Cl)C(Cl)(Cl)C(Cl)=C1Cl`, the concentration at half-maximal activity (AC50) was 9.94 µM (active).
In the case of `NC(=O)N(O)[C@@H]1C=C[C@H](Oc2cccc(Oc3ccc(F)cc3)c2)C1`, the outcome was inactive.
For `CCCOC(=O)c1ccc(O)cc1`, the outcome was inactive.
As for `CN1CCN(c2ccccc2/C=C2\SCCN(c3ccc(Cl)c(Cl)c3)C2=O)CC1`, the outcome was inactive.
The same measure, in the same setting: to `O=C(O)c1ccccc1C(c1ccc(O)cc1)c1ccc(O)cc1` belongs “inactive”; to `Nc1cccc2c(N)cccc12`, “inactive”.
In the case of `CCCOc1sc(C(=O)N2CCC(c3cc(CN)ccc3F)CC2)c(C)c1Br`, the concentration at half-maximal activity (AC50) is 10.7 µM (active).
Turning to `CCOC(=O)CC(O)(CC(=O)OCC)C(=O)OCC`, the result was inactive.
Still for that read-out and setting: to `O=C(O)Cc1cc(I)c(Oc2cc(I)c(O)c(I)c2)c(I)c1` belongs “inactive”; to `c1ccc2c(c1)Cc1ccccc1-2`, “inactive”; to `CCCCCCC(=O)O`, “inactive”.
Turning to `CCCCCCCCCCCCCC[N+](C)(C)C`, the AC50 was 5.39 µM (active).
In the case of `CCCCC(CC)COC(=O)CCCCC(=O)OCC(CC)CCCC` (stereo not given), the outcome was inactive.
On to `CCCCCCCC(=O)O`, for which the outcome was inactive.
For the compound `CC(C)(C)c1ccc(O)c(C(C)(C)C)c1`, the concentration at half-maximal activity (AC50) was 13.4 µM (active).
As for `CC(O)CO` (stereo not given), the outcome was inactive.
Still for that read-out and setting: the same measure for `CCCCCCCCOC(=O)CCCCCCCCC(=O)OCCCCCCCC`: “inactive”; for `NC(=O)N1C(=O)C(C(=O)c2cc(Cl)cs2)c2cc(F)c(Cl)cc21` (stereo not given): “inactive”; for `OC1CCC(C2CCCCC2)CC1` (stereo not given): “inactive”.
Still for that read-out and setting: the same measure for `CC(C)(C)c1cc(C(C)(C)C)c(O)c(C(C)(C)C)c1`: “inactive”.
Regarding `Cc1oc(-c2ccccc2)nc1CCOc1ccc(C[C@H](Nc2ccccc2C(=O)c2ccccc2)C(=O)O)cc1`, the AC50 is 30.6 µM (active).
Take `C=C(C)C(=O)OCCC(F)(F)C(F)(F)C(F)(F)C(F)(F)C(F)(F)C(F)(F)F`: the result was inactive.
Turning to `COCC(C)O` (stereo not given), the result was inactive.
With `N#C[C@@H]1CC(F)(F)CN1C(=O)CNC1CC2CCC(C1)N2c1ncccn1` (stereo not given in full), the AC50 is 2.33 µM (active).
`CCCCCCCCCCCCc1ccccc1S(=O)(=O)O`: the result was inactive.
`CC[C@H](c1ccc(O)cc1)[C@@H](CC)c1ccc(O)cc1`: the half-maximal activity concentration (AC50) is 22.4 µM (active).
Take `c1ccc2c(c1)ccc1ccccc12`: the result was inactive.
For `CCc1nn(C2CCCCC2)c2cc(C3(C#N)CCC(C(=O)O)CC3)ccc12` (stereo not given), the half-maximal activity concentration (AC50) is 1.85 µM (active).
With `CCCCOCCO`, the outcome was inactive.
The same measure, in the same setting: the same measure for `COC(=O)CCCCC(=O)OC`: “inactive”.
On the same count and under the same terms, the same measure for `O=C(OCCOCCOC(=O)c1ccccc1)c1ccccc1`: “inactive”.
As to `CC1=C(/C=C/C(C)=C/C=C/C(C)=C/C(=O)O)C(C)(C)CCC1`, the AC50 was 4.31 µM (active).
The same measure, in the same setting: to `Oc1cc2ccccc2c2ccccc12` belongs 7.85 µM (active).
With `COCC(C)OCC(C)O` (stereo not given), the outcome was inactive.
Consider `CCCCCCCCCCCCN1CCCC1=O`, for which the half-maximal activity concentration (AC50) is 32.6 µM (active).
In the case of `CC(C)(C)CC(C)(C)c1ccc(O)c(-n2nc3ccccc3n2)c1`, the result was inactive.
Consider `COc1ccc([N+](=O)[O-])cc1N`, for which the outcome was inactive.
With `Cc1cc(CCN2CCN(c3nsc4ccccc34)CC2)cc2c1NC(=O)CC2(C)C`, the AC50 is 15.3 µM (active).
